# Shown are actives, neighbours in structure and some others; about 0.26% of the full set was active somewhere.
# Menin-MLL FL inh: displaces fluorescein MLL peptide from human menin; Fluorescence polarization, fluorescein-MLL peptide displacement from menin; FP activity change, % at 61.4 µM; 290,000 tested, under 10 active; AID 1766; active = well fitted curve in the direction sought with a large enough effect in the polarisation, not every such curve was filed as active; inconclusive = small, poorly fitted or top-dose-only effect, or effect the other way, or a change in a side signal; inactive = no such curve, though single readings can be large or run the other way; the % refers to the polarisation; note: % of control where 0% means no effect
# Menin-MLL TR inh: inhibitors of human menin-MLL interaction, mutant MLL peptide | O00255 | Menin + Texas Red MLL mutant peptide, fluorescence polarization | Potency, µM (titrated, usually from 61.6 µM), for the others: top-dose FP activity change, negative = inhibition, hits mostly inhibitors | actives 0.23% (n = 270,000); active = well fitted inhibition curve with a large enough effect in the polarisation, with a control signal flat, not every such curve was filed as active; inconclusive = small, poorly fitted or top-dose-only effect, or effect the other way, or a change in a side signal; inactive = no such curve, though single readings can be large or run the other way; the % refers to the polarisation; note: potency is the fitted concentration of half-maximal effect; % of control where 0% means no effect
# Epigenetic reg: epigenetic control regulation, reporter derepression. murine LDR cells, GFP reporter derepression, 30 h. Potency, µM (highest dose often 53.9 µM), for the others: at the highest dose GFP activation, actives largely listed as activators. actives 0.2% (n = 280,000). AID 1865; note: potency is the fitted concentration of half-maximal effect; % of control where 0% means no effect; nearly all actives have a fitted effect of over 60% in size
#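 Readout is the number of GFP-expressing murine LDR cells, counted by cytometry following washing. Cells were treated with compound for 30 h at 37 C; the stably integrated CMV-GFP locus is normally silent.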
# CXXC DNA block: inhibitors of human MLL CXXC domain-DNA interaction. Q03164. MLL-CXXC / FITC-HOXA9 DNA fluorescence polarization. Potency, µM (top dose mostly 115 µM), for the others: top-dose activity change, negative = inhibition, actives largely listed as inhibitors. actives 0.037% (n = 290,000). AID 2662; active = well fitted inhibition curve with a large enough effect in the polarisation, with a control signal flat, not every such curve was filed as active; inconclusive = small, poorly fitted or top-dose-only effect, or effect the other way, or a change in a side signal; inactive = no such curve, though single readings can be large or run the other way; the % refers to the polarisation; note: potency is the fitted concentration of half-maximal effect
#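 Steps: dispense CXXC domain solution (7 uM) → pin compounds or unlabeled HOX-A9 DNA control → 5 min ambient → add FLSN-HOX-A9 solution (50 nM) → spin → 30 min ambient → fluorescence polarization. Tris pH 7.5/NaCl/DTT/BSA buffer.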
# LMNA splice mod: changes lamin A minigene splicing in HeLa cells; actives 0.01% (n = 200,000); Potency, µM (doses to about 46.1 µM), for inactives: at the top dose ratio change, negative = inhibition, hits mostly inhibitors; AID 1487; HeLa LMNA splicing GFP/RFP minigene ratio, 48 h; active = well fitted inhibition curve with a large enough effect in the signal ratio, with a control signal flat, not every such curve was filed as active; inconclusive = small, poorly fitted or top-dose-only effect, or effect the other way, or a change in a side signal; the % refers to the signal ratio; note: potency is the fitted concentration of half-maximal effect; % is set by controls: 0 for no effect and ±100 for the full control effect
#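 S3 HeLa cells stably expressing lamin A-EGFP splicing minigene plus DsRed2, 600 cells/well, 48 h compound exposure at 37C. Laser-scanning cytometry; analysed as GFP (500-530 nm)/RFP (575-640 nm) total intensity ratio; 0.5% DMSO vehicle.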
# MLL CXXC FP-Fl: inhibitors of human MLL CXXC domain-DNA interaction; actives 70% (n = 200); Potency, µM (titrated, usually from 345 µM), inactives show at the highest dose activity change, negative = inhibition, hits mostly inhibitors; shares compounds with CXXC DNA block; MLL CXXC-DNA binding, fluorescein FP; note: potency is the fitted concentration of half-maximal effect; nearly all actives have a fitted effect of over 80% in size
# MLL CXXC FP-TR: MLL CXXC-DNA interaction inhibition, Texas Red FP | actives 40% (n = 200) | shares compounds with CXXC DNA block | Potency, µM (series often up to 345 µM), inactives show top-dose activity change, negative = inhibition, most hits filed as inhibitors | MLL CXXC-DNA binding, Texas Red fluorescence polarization | AID 624161; note: potency is the fitted concentration of half-maximal effect; % is set by controls: 0 for no effect and ±100 for the full control effect; nearly all actives have a fitted effect of over 75% in size
# MLL CXXC HTRF: disrupts human MLL CXXC domain binding to DNA by HTRF. shares compounds with CXXC DNA block. MLL CXXC-DNA binding, HTRF, biochemical. Potency, µM (titrated, usually from 172 µM), inactives show top-dose activity change, negative = inhibition, most hits filed as inhibitors. actives 30% (n = 210). AID 624162; note: % is set by controls: 0 for no effect and ±100 for the full control effect; nearly all actives have a fitted effect of over 80% in size
# The depositor's hits bear a star; ? = inconclusive; . = no result shown; [ ] = another dose, or the depositor's remark. Unless noted, calls come from the whole dose curve; as a rule, active = well fitted curve in the direction sought with a large enough effect; inconclusive = small, poorly fitted or top-dose-only effect, or another doubt; inactive = no such curve, though single readings can be large; an effect the other way counts as inactive or inconclusive.
SMILES,Menin-MLL FL inh,Menin-MLL TR inh,Epigenetic reg,CXXC DNA block,LMNA splice mod,MLL CXXC FP-Fl,MLL CXXC FP-TR,MLL CXXC HTRF
Cc1cccc([C@@H]2[C@@H]3C(=O)N(Cc4ccccc4)C(=O)[C@@H]3[C@]3(CC(C)C)C(=O)N(c4cccc(Cl)c4)C(=O)N23)c1,0,-6%,.,24%,.,.,.,.
Cc1[nH]n(-c2ccccc2)c(=O)c1N=Nc1cccc(C(=O)O)c1,4,?,.,?,.,14µM*,?,34%
O=C1NC(=O)C(Cc2ccc(OCCN3COc4ccccc4C3=O)cc2)S1 (stereo not drawn),-5,20%,.,.,.,.,.,.
CO[C@H](C(=O)[C@@H](O)[C@@H](C)O)C1Cc2cc3cc(O[C@H]4C[C@@H](O[C@H]5C[C@@H](O)[C@H](O)[C@@H](C)O5)[C@@H](O)[C@@H](C)O4)c(C)c(O)c3c(O)c2C(=O)[C@H]1O[C@H]1C[C@@H](O[C@H]2C[C@@H](O[C@H]3C[C@](C)(O)[C@H](O)[C@@H](C)O3)[C@H](O)[C@@H](C)O2)[C@H](O)[C@@H](C)O1 (stereo partly drawn),?,-8%,.,40µM*,.,26%,17%,83%
Cc1csc(NC(=O)CSCC(=O)O)c1-c1nc2ccccc2s1,3,.,-2%,-11%,.,.,.,.
CC1(C)CC(=O)C(C(C2=C(O)CC(C)(C)CC2=O)c2ccc(Br)s2)C(=O)C1 (stereo not drawn),5,24%,?,?,?,40µM*,37%,15µM*
COc1ccccc1N=Nc1ccc(O)c2ncccc12,-2,?,.,-20%,.,.,.,.
CC(=O)[C@]1(O)Cc2c(O)c3c(c(O)c2[C@@H](O[C@H]2C[C@H](N)[C@H](O)[C@H](C)O2)C1)C(=O)c1c(O)cccc1C3=O,?,?,?,?,.,6.3µM*,22µM*,255%
C/C1=C2/[N-]C(C(CC(N)=O)[C@@]2(C)CCC(=O)NCC(C)OP(=O)([O-])O[C@H]2[C@@H](O)[C@@H](n3cnc4cc(C)c(C)cc43)O[C@@H]2CO)[C@]2(C)N=C(/C(C)=C3N=C(/C=C4N=C1C(CCC(N)=O)C\4(C)C)[C@@H](CCC(N)=O)[C@]\3(C)CC(N)=O)[C@@H](CCC(N)=O)[C@]2(C)CC(N)=O.CC(=O)O.[Co] (stereo partly drawn),7,?,.,-16%,.,.,.,.
COc1ccc(/C=C/c2ccccc2)cc1C1C2C=CCCC2(C)C(=O)N1Cc1ccccc1 (stereo not drawn),7,-10%,.,.,.,.,.,.
Cc1cccc(NS(=O)(=O)c2ccc(Cl)c(C(=O)O)c2)c1,.,.,-2%,.,.,.,.,.
CCCCC(=O)NC(c1ccc(N(C)C)cc1)c1ccc2cccnc2c1O (stereo not drawn),4,-21%,.,-25%,.,.,.,.
COc1cc(/C=C(/C#N)c2nc(-c3cc4ccccc4oc3=O)cs2)cc([N+](=O)[O-])c1O,0,.,0%,-20%,.,.,.,.
COc1cccc2c1C(=O)c1c(O)c3c(c(O)c1C2=O)C[C@@](O)(C(C)=O)C[C@@H]3O[C@H]1C[C@H](N)[C@H](O)[C@H](C)O1,?,?,2%,10µM*,?,5.6µM*,11µM*,376%
CCOc1ccc(C2OC34CCCCC3C(C#N)(C#N)C2(C#N)C(=N)O4)cc1OC (stereo not drawn),?,.,0%,25µM*,?,18µM*,36µM*,14%

# Source: PubChem (National Center for Advancing Translational Sciences (NCATS))
